The record followed here is PubChem BioAssay (NCI).

About 79,000 compounds went through this panel and 15% of them were active in at least one assay; those are over-represented in the sample as a whole. Calls of active or inactive are those of the source. No stated cut-off is given here; in the data, active means growth inhibition above about 70%; inactive means the rest.

The assay can be described thus: NCI Yeast Anticancer Drug Screen. Data for the cln2 rad14 strain (AID 165).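 Further: 0% = growth equal to vehicle treated cultures.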 Conditions: S. cerevisiae cln2 rad14 strain, at 50.0 µM, hits give high values. Here is the method:
Growth inhibition of yeast strains with defined genetic alterations is measured as a screen for potential anti-cancer activity. Selected strains with alterations in DNA damage repair or cell cycle control were exposed to compounds and growth inhibition was measured relative to vehicle treated controls. The strain used in this assay is cln2 rad14
As for `CCCCN1C(=O)CC(=O)N(c2ccccc2)C1=O`, the growth inhibition was 14.3% (inactive).
The figure for `CN1CN(c2ccccc2)C2(CCN(Cc3csc4ccccc34)CC2)C1=O` is -1.3% (inactive); for `SCc1ccccc1.[Cu+2]` it is -35.1% (inactive).
Take `CC(C)c1ccc(CCN)cc1`: the growth inhibition is -0.2% (inactive).
The figure for `CCOC(=S)S.[Pb]` is 13.6% (inactive).
The figure for `CO[C@H]1C=CC2=CCN3CCC4=C(CC(=O)OC4)[C@]23C1` is 1.8% (inactive); for `Oc1ccc(Cl)cc1Br` it is 12% (inactive).
As to `C/C(CCl)=N\NC1=NC(C)(CCl)P(=O)(NNc2ncccn2)S1` (stereo not given), the growth inhibition was 11% (inactive).
The figure for `C1C[N-]CC[N-]1.C1C[N-]CC[N-]1.[Zn]` is 98.8% (active); for `CN1CN(c2ccccc2)C2(CCN(CCCCCCF)CC2)C1=O` it is -0.15% (inactive); for `Cn1c2c(c3ccccc31)CCN1OCC=C[C@@H](C(=O)O)[C@@H]21` it is 5.55% (inactive).
For the compound `Nc1cccnc1`, the growth inhibition was -1.55% (inactive).
On to `S=C(N=Nc1ccccc1)NNc1ccccc1.[Zn+2]`, for which the growth inhibition is 12.3% (inactive).
The figure for `CCC1(CNC(=O)CN)C(=O)NC(=O)NC1=O` is 27.4% (inactive).
The figure for `O=S1(=O)OCCOS(=O)(=O)C1(Cl)Cl` is -11.4% (inactive).
The figure for `CCCCC1(CCC)C(=O)NC(=O)NC1=O` is 13.7% (inactive); for `C=CC1CN2CCC1CC2C(O)c1ccnc2ccccc12` (stereo not given) it is 10.9% (inactive).
Consider `C[N+](C)(C)CC1(COC(=O)C(O)(c2ccccc2)c2ccccc2)CCCCC1`, for which the growth inhibition was -7.2% (inactive).
For the compound `O=C(CCl)Oc1ccccc1`, the growth inhibition was -10.8% (inactive).
The figure for `COc1ccc2c(c[n+](C)c3c4cc5c(cc4ccc23)OCO5)c1OC` is 14% (inactive); for `CCCCOCCOP(=O)(OCCOCCCC)OCCOCCCC` it is -14.8% (inactive).
As to `CCC(CC)C(=O)Cl`, the growth inhibition was -13.1% (inactive).
On to `C[C@@H]1C[C@@H](O)[C@]2(O)O[C@@H]3C[C@@]4(C=O)[C@@H](CC[C@@H]5[C@@H]4CC[C@]4(C)[C@@H](C6=CC(=O)OC6)CC[C@]54O)C[C@H]3O[C@@H]2O1`, for which the growth inhibition was -4.55% (inactive).
With `COc1ccc(N)cc1OC`, the growth inhibition is -12.2% (inactive).
For `C=C(Nc1nc2ccc(C)cc2s1)C(=O)C(CC)C(=O)C(CC)CC1C(=O)NC(=O)NC1=O` (stereo not given), the growth inhibition is -31.8% (inactive).
Turning to `O=P1(N(CCCl)CCCl)NCCCO1` (stereo not given), the growth inhibition was 4.8% (inactive).
Regarding `Cc1cccc(C#N)c1`, the growth inhibition is -1.4% (inactive).
Take `C[C@]12CC[C@H]3[C@@H](CCC4=C[C@@H](OC5OCC(OC6OC(CO)C(O)C(O)C6O)C(O)C5O)CC[C@@]43C=O)[C@@]1(O)CCC2C1=CC(=O)OC1` (stereo not given in full): the growth inhibition was -4.1% (inactive).
The figure for `CC1(C)N=C(N)N=C(N)N1c1ccc(OCCCOc2ccc(S(=O)(=O)F)cc2)cc1` is -7.65% (inactive); for `Cc1cc[n+](CCc2ccccc2)cc1` it is -8.35% (inactive); for `NC(N)=N/N=C/c1ccc(Cl)c(Cl)c1` it is -9.25% (inactive).
The figure for `CCOC(=O)N[N+]12CCN(CC1)CC2` is -12.9% (inactive); for `O=[N+]([O-])c1ccc(/C=C/C=C/C=C/C=C/c2ccc(S(=O)(=O)F)cc2Cl)c(Cl)c1` it is 7.15% (inactive); for `CC(C)N[C@@H]1CCC[C@H]1O` it is 11.7% (inactive).
The figure for `COC(=O)/C=C/c1ccc(Cl)cc1` is -36.5% (inactive).
As for `CCC(=O)c1ccc(OC)c(OC)c1`, the growth inhibition was -2.85% (inactive).
The figure for `CCOC(=O)C(C)(Br)CC` (stereo not given) is -81.4% (inactive); for `COc1ccc(N)cc1N` it is -42.4% (inactive); for `FC(F)(F)c1ccc2c(c1)N(CCCl)c1ccccc1S2` it is -79.2% (inactive).
In the case of `BrCC[N+]12CCCN1CCC2`, the growth inhibition is 0.2% (inactive).
